14 sequences from paper PMC5700166 can be followed below.

Holding throughout (test): protein-binding microarray (PBM); PBM: ~300 nM protein, 6 mM HEPES pH 7.8, 80 mM KCl, 0.5 mM EDTA, 0.5 mM EGTA, 6% glycerol, 35 ng/ul poly-dIdC, 1% milk, 1 h, room temperature; Ap Aiptasia and Nv Nematostella (sea anemones) / Co Capsaspora / Aq Amphimedon (sponge) / Dm Drosophila / Hu human; RHD is the Rel homology domain; high values mean tight binding
Holding throughout (settings): dsDNA, one strand shown

One test addresses T1, GST-Ap-NF-kB RHD (Exaiptasia pallida (Aiptasia), UniProt A0A913YAJ5 2-422).
T1 sequence: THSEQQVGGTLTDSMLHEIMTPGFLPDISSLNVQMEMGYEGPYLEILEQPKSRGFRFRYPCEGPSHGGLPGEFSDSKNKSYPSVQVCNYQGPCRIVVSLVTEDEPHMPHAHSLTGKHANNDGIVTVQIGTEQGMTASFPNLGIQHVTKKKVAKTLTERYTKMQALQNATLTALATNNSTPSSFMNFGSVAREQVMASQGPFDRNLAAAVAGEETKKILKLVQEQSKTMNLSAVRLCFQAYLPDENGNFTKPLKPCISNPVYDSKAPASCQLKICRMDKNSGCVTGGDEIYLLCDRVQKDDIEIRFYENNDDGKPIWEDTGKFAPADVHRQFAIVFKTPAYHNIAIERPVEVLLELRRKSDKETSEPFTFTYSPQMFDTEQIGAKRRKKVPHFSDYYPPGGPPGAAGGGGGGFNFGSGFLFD

The target in test [1] is T2, GST-Nv-NF-kB (Cys allele) (Nematostella vectensis, UniProt E5G601 2-411).
T2 sequence: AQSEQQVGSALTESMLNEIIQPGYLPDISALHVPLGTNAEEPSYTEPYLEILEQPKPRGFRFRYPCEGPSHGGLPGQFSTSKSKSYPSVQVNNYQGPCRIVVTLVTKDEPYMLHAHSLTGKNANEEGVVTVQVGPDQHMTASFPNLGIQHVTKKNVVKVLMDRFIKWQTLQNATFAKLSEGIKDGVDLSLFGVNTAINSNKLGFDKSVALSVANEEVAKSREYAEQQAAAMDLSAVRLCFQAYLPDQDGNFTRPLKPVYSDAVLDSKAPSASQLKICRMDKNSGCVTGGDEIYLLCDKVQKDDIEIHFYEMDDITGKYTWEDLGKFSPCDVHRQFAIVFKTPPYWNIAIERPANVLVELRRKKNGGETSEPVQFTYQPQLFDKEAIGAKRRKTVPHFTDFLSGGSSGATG

In a further test the target is T3, GST-Co-NF-kB (Capsaspora owczarzaki, UniProt F1ARL5 200-546).
T3 sequence: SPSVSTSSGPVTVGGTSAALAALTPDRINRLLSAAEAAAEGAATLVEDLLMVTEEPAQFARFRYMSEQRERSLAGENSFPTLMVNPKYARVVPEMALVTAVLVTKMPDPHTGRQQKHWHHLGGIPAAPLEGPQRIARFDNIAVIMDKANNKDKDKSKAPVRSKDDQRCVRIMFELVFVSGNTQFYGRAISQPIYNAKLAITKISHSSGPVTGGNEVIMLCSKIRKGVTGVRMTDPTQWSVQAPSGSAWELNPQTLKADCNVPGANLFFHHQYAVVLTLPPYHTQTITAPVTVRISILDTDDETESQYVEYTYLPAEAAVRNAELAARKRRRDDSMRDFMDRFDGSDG

The next test addresses T4, GST-Dm-Relish (Drosophila melanogaster, UniProt Q94527 99-473).
T4 sequence: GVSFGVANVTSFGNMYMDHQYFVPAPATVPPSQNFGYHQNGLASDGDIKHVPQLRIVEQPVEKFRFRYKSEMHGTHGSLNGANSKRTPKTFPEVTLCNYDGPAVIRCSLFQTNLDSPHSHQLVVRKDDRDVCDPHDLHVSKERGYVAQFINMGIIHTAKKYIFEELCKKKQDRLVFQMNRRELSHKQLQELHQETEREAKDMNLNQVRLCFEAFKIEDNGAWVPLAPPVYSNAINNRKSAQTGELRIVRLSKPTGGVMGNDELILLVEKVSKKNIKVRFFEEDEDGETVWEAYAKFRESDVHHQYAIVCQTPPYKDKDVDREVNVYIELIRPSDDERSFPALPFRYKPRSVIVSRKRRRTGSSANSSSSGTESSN

In a further test the target is T5, GST-Aq-NF-kB (Amphimedon queenslandica, UniProt A9Y5G7 2-389).
T5 sequence: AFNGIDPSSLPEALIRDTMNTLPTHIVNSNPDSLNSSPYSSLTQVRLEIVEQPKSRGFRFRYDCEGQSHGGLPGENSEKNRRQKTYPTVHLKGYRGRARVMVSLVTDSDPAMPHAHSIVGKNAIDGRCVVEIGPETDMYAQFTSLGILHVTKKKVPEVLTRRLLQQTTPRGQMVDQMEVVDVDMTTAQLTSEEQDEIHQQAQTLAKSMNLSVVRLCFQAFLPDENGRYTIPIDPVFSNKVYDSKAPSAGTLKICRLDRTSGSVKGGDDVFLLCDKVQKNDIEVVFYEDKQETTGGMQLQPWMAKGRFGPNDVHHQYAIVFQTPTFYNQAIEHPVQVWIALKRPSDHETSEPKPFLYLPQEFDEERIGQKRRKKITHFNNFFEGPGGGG

Take “CCGATTAACATCAGGGGAGTTAATGATGTTAATCGGGTCTTGATTCGCTTGACGCTGCTG”: the binding signal in the test with GST-Ap-NF-kB RHD stood at 4.13 z-score; in test [1] it was 4.06 z-score; in the test with GST-Co-NF-kB it was 3.34 z-score; in the test with GST-Dm-Relish, 3.14 z-score; with GST-Aq-NF-kB it was 3.63 z-score.
For the sequence “CCGATTAACATCAACGGGAATTCTGATGTTAATCGGGTCTTGATTCGCTTGACGCTGCTG”, the binding signal in the test with GST-Ap-NF-kB RHD was determined as 4.32 z-score; in test [1] it was 5.7 z-score; in the test with GST-Co-NF-kB, 3.23 z-score; with GST-Dm-Relish it was 4.15 z-score; with GST-Aq-NF-kB, 4.74 z-score.
The corresponding values for “CCGATTAACATCAACCCCGTTTCTGATGTTAATCGGGTCTTGATTCGCTTGACGCTGCTG” are 1.51 z-score, 1.29 z-score, 1.63 z-score, 1.65 z-score and 2.24 z-score.
Turning to “CCGATTAACATCAAGCAACCCCCTGATGTTAATCGGGTCTTGATTCGCTTGACGCTGCTG”, the binding signal with GST-Ap-NF-kB RHD turned out to be 5.23 z-score; in test [1], 3.34 z-score; in the test with GST-Co-NF-kB, 2.21 z-score; with GST-Dm-Relish, 5.19 z-score; in the test with GST-Aq-NF-kB, 4.14 z-score.
Take “CCGATTAACATCACCAAAATCCCTGATGTTAATCGGGTCTTGATTCGCTTGACGCTGCTG”: the binding signal in the test with GST-Ap-NF-kB RHD was found to be 3.22 z-score; in test [1], 2.45 z-score; with GST-Co-NF-kB, 1.36 z-score; with GST-Dm-Relish it was 5.42 z-score; with GST-Aq-NF-kB, 2.86 z-score.
As to “CCGATTAACATCAGGGGGTGAAATGATGTTAATCGGGTCTTGATTCGCTTGACGCTGCTG”, the binding signal with GST-Ap-NF-kB RHD is 3.26 z-score; in test [1], 3.42 z-score; with GST-Co-NF-kB, 6.99 z-score; with GST-Dm-Relish, 3.46 z-score; with GST-Aq-NF-kB, 3.93 z-score.
On to “CCGATTAACATCAGGGGGCGCACTGATGTTAATCGGGTCTTGATTCGCTTGACGCTGCTG”, for which the binding signal in the test with GST-Ap-NF-kB RHD came out at 3.71 z-score; in test [1] it was 3.04 z-score; with GST-Co-NF-kB, 2.37 z-score; with GST-Dm-Relish, 4.13 z-score; with GST-Aq-NF-kB, 4.79 z-score.
On to “CCGATTAACATCAGAATATTCCCTGATGTTAATCGGGTCTTGATTCGCTTGACGCTGCTG”, for which the binding signal with GST-Ap-NF-kB RHD came to 5.6 z-score; in test [1], 6.1 z-score; with GST-Co-NF-kB it was 3.41 z-score; with GST-Dm-Relish, 3.01 z-score; with GST-Aq-NF-kB it was 5.6 z-score.
Take “CCGATTAACATCAAAACTTCCCATGATGTTAATCGGGTCTTGATTCGCTTGACGCTGCTG”: the binding signal was 3.04 z-score in the test with GST-Ap-NF-kB RHD; 3.7 z-score in test [1]; 2.63 z-score with GST-Co-NF-kB; 4.52 z-score with GST-Dm-Relish; 4.42 z-score with GST-Aq-NF-kB.
The corresponding values for “CCGATTAACATCAGGGGGTGTTATGATGTTAATCGGGTCTTGATTCGCTTGACGCTGCTG” are 4.69 z-score, 4.31 z-score, 3.42 z-score, 4.34 z-score and 5.4 z-score.
As to “CCGATTAACATCAGGGAAAGAACTGATGTTAATCGGGTCTTGATTCGCTTGACGCTGCTG”, the binding signal worked out at 1.89 z-score with GST-Ap-NF-kB RHD; 3.99 z-score in test [1]; 2.55 z-score with GST-Co-NF-kB; 6.83 z-score in the test with GST-Dm-Relish; 4.9 z-score in the test with GST-Aq-NF-kB.
On to “CCGATTAACATCAGGGGACTATATGATGTTAATCGGGTCTTGATTCGCTTGACGCTGCTG”, for which the binding signal in the test with GST-Ap-NF-kB RHD came to 5.4 z-score; in test [1], 4.97 z-score; with GST-Co-NF-kB, 2.59 z-score; with GST-Dm-Relish, 2.85 z-score; with GST-Aq-NF-kB, 4.61 z-score.
As to “CCGATTAACATCAGGTATTCCCATGATGTTAATCGGGTCTTGATTCGCTTGACGCTGCTG”, the binding signal in the test with GST-Ap-NF-kB RHD turned out to be 3.43 z-score; in test [1], 2.67 z-score; in the test with GST-Co-NF-kB it was 2.14 z-score; with GST-Dm-Relish it was 7.54 z-score; in the test with GST-Aq-NF-kB it was 4.66 z-score.
Regarding “CCGATTAACATCAGACAATTCCCTGATGTTAATCGGGTCTTGATTCGCTTGACGCTGCTG”, the binding signal was 3.02 z-score with GST-Ap-NF-kB RHD; 5 z-score in test [1]; 2.28 z-score with GST-Co-NF-kB; 1.37 z-score with GST-Dm-Relish; 4.77 z-score with GST-Aq-NF-kB.
